Screening results as filed in PubChem BioAssay.
PLAP act = activators of human placental alkaline phosphatase. P05187. purified PLAP enzyme, luminescent substrate read-out; active compounds read high. activation fold at 20 µM. 96,000 compounds, 1.2% hits. AID 696; in the data active = activation fold above about 2
Cav3 T inh = human Cav3.2 channel inhibition, primary screen | O95180 | Cav3.2-expressing cells, Fluo-4 calcium fluorescence FDSS; active compounds read low | B-score at 10 µM | 100,000 compounds, 4% hits | AID 449739;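 active = single-dose well whose peak fluorescence ratio is a statistical outlier from its plate by either plate-standardised score or position-corrected B-score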
DAT uptake mod = human DAT dopamine uptake with cocaine, either direction. Q01959. B-score at 10 µM. LLC-PK1 hDAT cells, [14C]-dopamine uptake with cocaine IC80; actives deviate in either direction. 110,000 compounds, 1.3% hits;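 active = Z score or B-score, a plate-position-corrected score, falls beyond the plate's 99.7% confidence bounds, in either direction; inactive = both scores lie inside the 99.7% bounds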;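 also: scored against the spread of the other compound wells on the same plate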
PostGolgi ctrl = growth of the yeast control strain, post-Golgi counter-screen. efflux-deficient yeast background strain, growth absorbance A615, 16 h. inhibition, % at 10 µM. 98,000 compounds, 5% hits. AID 738
PostGolgi yeast = growth inhibition of a yeast mutant, post-Golgi transport screen; post-Golgi transport phenotypic cell assay; inhibition, % at 10 µM; 98,000 compounds, 0.9% hits; AID 739;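 also: yeast cells grown in 1536-well plates; yeast grown about 18 h at 30C before absorbance read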
Starred values were filed as active, the others as inactive; . = no result shown. In the library only some 9.6% were active in any assay of this set; here they are far more common. Rule as the data show it, unless noted: active = inhibition above about 30%; inactive = the rest.

SMILES	PLAP act	Cav3 T inh	DAT uptake mod	PostGolgi ctrl	PostGolgi yeast
CC(C)(C)C(=O)O/N=C1/C(=O)N(c2ccccc2)c2ccccc21	1.1	-0.038	0.18	40*	15
CC(C)OCCCNC(=O)c1cccs1	0.8	0.6	-1	32*	0
Cn1c(=O)oc2cc(S(=O)(=O)N3CCCC(C(=O)N4CCc5ccccc5C4)C3)ccc21 (stereo not given)	1.6	0.82	0.18	51*	-5
CCCCc1[nH]c(=O)c(C#N)c2c1CCCC2	1	0.53	1.3	9	-2
O=C(NC1CCCCC1)C(c1ccccc1)N(Cc1ccc2c(c1)OCO2)C(=O)c1cnsn1 (stereo not given)	.	-7.5*	0.013	.	.
C=CCNC(=O)c1onc(CSc2ccccn2)c1C(=O)NCC=C	.	0.97	-0.28	.	.
CCOC(=O)CN1CC23C=CC(O2)C(C(=O)Nc2ccc(OC)cc2OC)C3C1=O (stereo not given)	1.2	-0.21	-0.71	17	-1
Cc1sc2nc(C(C)C)nc(SCC(=O)NCc3ccco3)c2c1C	1.4	-0.014	0.032	40*	4
COc1c(Cl)cc(Cl)cc1C(=O)n1nc(C)cc1C	.	0.0035	0.054	.	.
Cc1nn(Cc2c(F)c(F)c(F)c(F)c2F)c(C)c1NC(=O)c1ccc(COc2ccccc2Cl)o1	1.4	.	.	80*	-4
CCc1nnc(NS(=O)(=O)c2ccc(N/C=C\C(=O)c3ccc(C)cc3)cc2)s1	1.5	-0.13	0.84	21	-6
CNC(=O)c1[nH]cnc1C(=O)N[C@@H](C)C(=O)OC(C)(C)C	.	1	-1.5	.	.
COc1ccc(C(=O)Nn2c(SCC(=O)NCC3CCCO3)nc3ccccc3c2=O)cc1 (stereo not given)	1.2	-0.09	-8.4*	0	10
CCC(=O)Nc1ccc(C(=O)Nc2cccnc2)cc1	0.9	-0.43	0.26	3	-1
O=C(O)C(O)c1ccccc1 (stereo not given)	.	.	-0.058	.	.
COc1ccc(Cc2nn3c(-c4ccccc4OC)nnc3s2)cc1	1.5	-1.4	0.76	23	10
CC(=O)c1ccc(NC2=C(N3CCOCC3)C(=O)c3ccccc3C2=O)cc1	0.9	-0.29	1.9	34*	1
CC(=O)N1c2ccccc2C(=O)C1N1CCCCC1 (stereo not given)	1	-0.6	0.0011	10	7
COc1ccc(-c2nn(C)c(=O)c3ccccc23)cc1NS(C)(=O)=O	1.6	1.1	-0.018	2	3
O=C(CN1C(=O)C2C3C=CC(C3)C2C1=O)N1CC(=O)N(CCc2ccccc2)C(=O)C1 (stereo not given)	1	-0.5	-0.17	6	17
CCOc1ccc(C(=O)Nc2cnn(Cc3ccc(Cl)c(Cl)c3)c2)cc1	0.7	-2.2	1.5	5	8
Cc1cccc(OCCn2c(CCCO)nc3ccccc32)c1	1.6	-2.7	-0.025	30*	5
CCc1nc(SCC(=O)Nc2ccccc2C(=O)OC)n[nH]1	2*	-0.34	-0.6	26	0
COc1ccccc1-c1nc(C#N)c(NCc2ccc(F)cc2)o1	0.9	0.053	0.0032	41*	0
CCCn1c(SCC(=O)N2c3ccccc3Sc3ccccc32)nc2c1c(=O)n(C)c(=O)n2C	1.3	.	1.2	32*	14
SMILES	PLAP act	Cav3 T inh	DAT uptake mod	PostGolgi ctrl	PostGolgi yeast
CC(C)C(C)(C#N)NC(=O)CSc1nnc(C(F)(F)F)n1C (stereo not given)	1	.	0.47	6	4
CCOC(=O)c1ccc(NC(=O)c2ccc(CN3CCOCC3)cc2)cc1	1.3	0.22	-0.53	27	94*
N#Cc1nc(Cc2ccccc2)oc1NCCN1CCOCC1	0.8	0.41	-0.32	27	-1
Cc1ccc(NC(=O)NNc2cccc(Cl)n2)cc1	0.8	2.1	-0.15	7	-11
O=C(N/N=C/c1cccs1)c1cccc2cc[nH]c12	.	0.17	1	1	0
O=C(CSc1nnc(Cc2cccs2)n1Cc1ccco1)Nc1ccc(Br)cc1	0.8	-4*	0.73	15	2
CCOC(=O)C(CC)Sc1nnc(COc2ccc(C)cc2)n1-c1ccccc1 (stereo not given)	.	-7.3*	0.2	.	.
COc1ccc(C(=O)NNC(=S)NC(=O)c2ccco2)cc1	1.2	-5.5*	1.1	13	12
